The results in this text go back to PubChem BioAssay (Tox21).

Values joined by “and” are separate entries in the source; they are usually repeats but may differ in a detail not shown here. Identical values can stand only once. Records with an inconclusive call do not appear. A structure can be active in one record and inactive in another. Active and inactive are the calls of the source. Unless noted, calls come from the whole dose curve; as a rule, active = well fitted curve in the direction sought with a large enough effect in the repeat runs; inconclusive = weak or mixed curves; inactive = no such curve, though single readings can be large; an effect the other way counts as inactive or inconclusive. Residues, ends and D or L forms follow the SMILES beside them.

Experiment [1] can be described thus: A CellTox Green Cytotoxicity Assay to monitor cytotoxicity in HEK293 cells - 32 hour (AID 1224881). Note: nearly all actives have a fitted effect of over 40% in size. A digest of the protocol:
(§1)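 HEK293 cells premixed with CellTox Green dye were seeded at 600 cells/well and left 5 h at 37 C/5% CO2 before pin transfer of 23 nL compound in DMSO. Fluorescence from dye bound to dead-cell DNA was read during 40 h treatment.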

Experiment [2] in a line: A CellTox Green Cytotoxicity Assay to monitor cytotoxicity in HepG2 cells - 0 hour (AID 1224882). Note: nearly all actives have a fitted effect of over 35% in size. A digest of the protocol: (§2)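 HepG2 cells were seeded together with the CellTox Green dye at 600 cells/well, left 5 h at 37 C/5% CO2, then given compounds in DMSO. Fluorescence from dye bound to dead-cell DNA was read repeatedly over 40 h of treatment at 37 C.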
Experiment [3] is described as follows: A CellTox Green Cytotoxicity Assay to monitor cytotoxicity in HepG2 cells - 32 hour (AID 1224883). Note: nearly all actives have a fitted effect of over 50% in size. A digest of the protocol:
as §2

A short description of experiment [4]: A CellTox Green Cytotoxicity Assay to monitor cytotoxicity in HEK293 cells - 8 hour (AID 1224884). Note: nearly all actives have a fitted effect of over 35% in size. A digest of the protocol: as §1
The nature of experiment [5]: qHTS RealTime-Glo MT Cell Viability Assay in HepG2 cells - 16 hour (AID 1224885). Note: nearly all actives have a fitted effect of over 50% in size. In short, it runs like this:
(§3)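 HepG2 cells (600/well) were dispensed with RealTime-Glo reagents, incubated 5 h at 37 °C, then treated with compounds in DMSO for up to 40 h. Nonlytic NanoLuc luminescence reflecting viable cells was read at each stated time point.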
A general note: In qHTS, concentration-response curves come from the screen itself.

Experiment [6] can be described thus: qHTS RealTime-Glo MT Cell Viability Assay in HEK293 cells - 24 hour (AID 1224886). Note: nearly all actives have a fitted effect of over 50% in size. Note: potency is the fitted concentration of half-maximal effect. In short, it runs like this: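 HEK293 cells seeded with NanoLuc/prosubstrate reagent, rested 5 h at 37 C, then dosed and kept at 37 C up to 40 h. Nonlytic real-time luminescence from viable cells read at 0, 8, 16, 24, 32 and 40 h.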
Experiment [7] in a line: qHTS RealTime-Glo MT Cell Viability Assay in HEK293 cells - 8 hour (AID 1224887). Note: nearly all actives have a fitted effect of over 50% in size. Note: potency is the fitted concentration of half-maximal effect. In short, it runs like this: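 HEK293 cells mixed with RealTime-Glo reagents (NanoLuc plus cell-permeant prosubstrate) at 600 cells/well, preincubated 5 h at 37 C/5% CO2, then given 23 nL compound in DMSO. Nonlytic luminescence from viable cells was read at 0, 8, 16, 24, 32 and 40 h.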
A short description of experiment [8]: A CellTox Green Cytotoxicity Assay to monitor cytotoxicity in HEK293 cells - 16 hour (AID 1224888). Note: nearly all actives have a fitted effect of over 35% in size. In short, it runs like this: as §1
Experiment [9] can be described thus: qHTS RealTime-Glo MT Cell Viability Assay in HepG2 cells - 0 hour (AID 1224889). Note: nearly all actives have a fitted effect of over 50% in size. A digest of the protocol:
as §3

Experiment [10] in a line: A CellTox Green Cytotoxicity Assay to monitor cytotoxicity in HepG2 cells - 8 hour (AID 1224890). Note: nearly all actives have a fitted effect of over 45% in size. In short, it runs like this: as §2
A short description of experiment [11]: qHTS assay to identify small molecule antagonists of the estrogen receptor alpha (ER-alpha) signaling pathway using the BG1 cell line in the presence of 0.1 nM 17-beta-estradiol - cell viability counter screen (AID 1259241). Note: nearly all actives have a fitted effect of over 40% in size. In short, it runs like this:
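Viability in VM7Luc4E2 cells after 22 hr compound exposure under 0.1 nM 17beta-estradiol stimulation, by CellTiter-Fluor.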

Experiment [12] can be described thus: qHTS assay to identify small molecule antagonists of the androgen receptor (AR) signaling pathway using the MDA cell line in the presence of 0.5 nM R1881 - cell viability counter screen (AID 1259242). Note: nearly all actives have a fitted effect of over 45% in size. A digest of the protocol:
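MDA-kb2 cells (human breast carcinoma, stably carrying MMTV-luciferase reporter) were exposed to compounds with 0.5 nM R1881 (final) for 16 hr at 37C, 0% CO2; viability then read as live-cell protease fluorescence (CellTiter-Fluor, 30 min) in the same wells.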

Experiment [13] addresses Androgen receptor (Homo sapiens) (UniProt P10275). Kind of experiment: qHTS assay to identify small molecule antagonists of the androgen receptor (AR) signaling pathway using the MDA cell line in the presence of 0.5 nM R1881 (AID 1259243). Note: nearly all actives have a fitted effect of over 50% in size. In short, it runs like this:
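MDA-kb2 human breast carcinoma cells carrying an MMTV-luciferase reporter (AR- and GR-responsive) were plated, rested 5 hr at 37C, dosed with compounds, then stimulated with 0.5 nM R1881 (final) for 16 hr; luminescence was read after ONE-Glo.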

A short description of experiment [14]: qHTS assay to identify small molecule phospholipidosis (PLD) inducers (AID 1259344; active = well fitted curve in the direction sought with a large enough effect; an effect the other way counts as inactive or inconclusive). A digest of the protocol: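 HepG2 cells, 900/well, treated with compound plus LipidTOX Red for 24 h at 37 C; amiodarone positive and DMSO negative controls. Fixed with paraformaldehyde/Hoechst, then high-content imaging scored LipidTOX pit count and integrated intensity per well and per cell.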

Experiment [15] can be described thus: qHTS assay to identify small molecule HDAC inhibitors (AID 1259364). Note: top concentration of the series differs between compounds; nearly all actives have a fitted effect of over 45% in size. In short, it runs like this: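 Wild-type HCT-116 cells were plated overnight, exposed to compounds for 2 h at 37 °C, then given HDAC-Glo class I/II luminogenic reagent for 30 min at room temperature before luminescence was read.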
The nature of experiment [16]: qHTS assay to identify small molecule HDAC inhibitors - cell viability counter screen (AID 1259365). A digest of the protocol: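 Cytotoxicity was gauged in wild-type HCT-116 cells after a brief 2hr treatment with DMSO-dissolved compounds at 37C and 5% CO2, using CellTiter-Glo luminescence developed for 30min at room temperature.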
A short description of experiment [17]: qHTS assay to identify small molecule agonists of the sonic hedgehog signaling (Shh) pathway - cell viability counter screen (AID 1259366). Note: nearly all actives have a fitted effect of over 50% in size. In short, it runs like this:
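Stable Gli1-Luc NIH/3T3 clone, 2,000 cells/well. Compound exposure 24hr at 37C. Read-out: CellTiter-Fluor fluorescence.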

A short description of experiment [18]: qHTS assay to identify small molecule antagonists of the sonic hedgehog signaling (Shh) pathway - cell viability counter screen (AID 1259367). Note: nearly all actives have a fitted effect of over 55% in size. A digest of the protocol: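 NIH/3T3-derived Gli1-Luc reporter cells, 2,000/well, plated 4 hr before compound addition, then stimulated with conditioned medium for 24 hr at 37C. Viability measured in the same wells by CellTiter-Fluor fluorescence, reagent added at 23 hr for 1 hr.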

Experiment [19] can be described thus: qHTS assay to identify small molecule agonists of the sonic hedgehog signaling (Shh) pathway (AID 1259368; calls by dose curve; note: series mostly up to about 92 µM; nearly all actives have a fitted effect of over 15% in size). A digest of the protocol: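 NIH/3T3-derived 3T3Gli1-Luc cells carrying a stably integrated Gli1 response element–firefly luciferase reporter were plated, left 4 hr at 37 C, then given compounds in DMSO for 24 hr. Luminescence was read 30 min after adding luciferase reagent.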

Experiment [20] has as its target Estrogen receptor (Homo sapiens) (UniProt P03372). Kind of experiment: qHTS assay to identify small molecule antagonists of the estrogen receptor alpha (ER-alpha) signaling pathway using the BG1 cell line in the presence of 0.1 nM 17-beta-estradiol (AID 1259244). Note: nearly all actives have a fitted effect of over 50% in size. A digest of the protocol: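 VM7Luc4E2 cells (endogenous full-length ER-alpha, stable 4xERE-luciferase) were grown 5 days in phenol red-free medium with charcoal-stripped FBS, then exposed 22 h at 37C to compounds plus 0.1 nM (final) 17beta-estradiol; ONE-Glo luminescence read-out.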

Chain of Androgen receptor (Homo sapiens) (P10275 whole entry, looked up): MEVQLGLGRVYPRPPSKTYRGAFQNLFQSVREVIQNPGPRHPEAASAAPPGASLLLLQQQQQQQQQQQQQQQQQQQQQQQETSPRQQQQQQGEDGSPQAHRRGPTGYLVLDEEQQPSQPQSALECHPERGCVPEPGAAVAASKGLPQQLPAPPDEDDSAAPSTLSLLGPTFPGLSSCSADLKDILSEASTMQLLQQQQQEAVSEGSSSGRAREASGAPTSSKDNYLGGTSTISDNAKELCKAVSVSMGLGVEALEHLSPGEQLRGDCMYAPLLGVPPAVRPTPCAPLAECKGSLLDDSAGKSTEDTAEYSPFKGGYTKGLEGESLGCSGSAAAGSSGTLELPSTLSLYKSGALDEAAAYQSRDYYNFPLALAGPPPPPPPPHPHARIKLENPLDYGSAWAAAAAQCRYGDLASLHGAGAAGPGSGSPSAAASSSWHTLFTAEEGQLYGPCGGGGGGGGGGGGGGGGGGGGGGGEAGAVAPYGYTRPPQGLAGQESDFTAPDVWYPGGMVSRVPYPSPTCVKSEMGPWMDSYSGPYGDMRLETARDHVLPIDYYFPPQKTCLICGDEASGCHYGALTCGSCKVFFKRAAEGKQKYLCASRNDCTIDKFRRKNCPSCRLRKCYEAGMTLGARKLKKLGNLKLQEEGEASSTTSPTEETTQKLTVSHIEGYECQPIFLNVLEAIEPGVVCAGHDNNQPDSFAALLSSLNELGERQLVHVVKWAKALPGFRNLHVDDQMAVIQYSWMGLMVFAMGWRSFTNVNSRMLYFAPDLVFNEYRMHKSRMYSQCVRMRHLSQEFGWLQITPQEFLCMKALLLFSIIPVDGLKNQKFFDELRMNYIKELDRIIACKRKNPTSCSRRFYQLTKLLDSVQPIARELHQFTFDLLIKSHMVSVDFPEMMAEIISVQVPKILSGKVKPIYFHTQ
Chain of Estrogen receptor (Homo sapiens) (P03372 whole entry, looked up): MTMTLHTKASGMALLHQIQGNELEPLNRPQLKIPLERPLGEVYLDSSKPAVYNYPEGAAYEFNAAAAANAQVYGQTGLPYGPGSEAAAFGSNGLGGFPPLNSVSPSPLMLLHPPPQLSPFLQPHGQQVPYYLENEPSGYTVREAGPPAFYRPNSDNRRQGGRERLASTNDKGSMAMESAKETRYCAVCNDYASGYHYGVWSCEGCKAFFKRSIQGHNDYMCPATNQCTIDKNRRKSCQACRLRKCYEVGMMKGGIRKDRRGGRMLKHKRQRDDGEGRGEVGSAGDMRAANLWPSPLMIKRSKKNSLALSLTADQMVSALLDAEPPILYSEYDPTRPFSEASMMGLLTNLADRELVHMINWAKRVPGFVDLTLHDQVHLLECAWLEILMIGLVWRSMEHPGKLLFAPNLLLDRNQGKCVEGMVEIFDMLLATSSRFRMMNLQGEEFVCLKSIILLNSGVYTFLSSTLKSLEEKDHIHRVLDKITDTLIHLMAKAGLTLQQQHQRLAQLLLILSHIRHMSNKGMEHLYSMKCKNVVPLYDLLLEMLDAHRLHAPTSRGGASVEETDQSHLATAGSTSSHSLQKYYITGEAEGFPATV

On to `CC(C)[C@@H]1CC[C@@H](C)C[C@H]1O`, for which the Potency result in [1], in experiment [2], in [3], in experiment [4], in experiment [5] and in experiment [6] was “inactive” in each case. Also, the Potency entry in [7], in experiment [8], in experiment [9], in [10], in [11] and in experiment [12] was “inactive” throughout. Further, the Potency result in experiment [13], in experiment [15], in [17] and in experiment [18] was “inactive” in each case. The outcome in experiment [14], in experiment [16] and in experiment [19] was inactive.

With `COC(=O)[C@H](Cc1ccccc1)NC(=O)[C@@H](N)CC(=O)O` (H-Asp-Phe-OMe), the Potency result in [1], in experiment [2], in experiment [3], in experiment [4], in [5] and in [6] was “inactive” in each case. The Potency result in experiment [7], in [8], in [10], in [11], in experiment [20] and in experiment [15] was “inactive” in each case. In addition, the Potency entry in experiment [17] and in experiment [18] was “inactive” throughout. The molecule was classed as inactive in [14], in [16] and in [19].

Consider `COc1c2occc2cc2ccc(=O)oc12`, for which the Potency entry in [1], in experiment [2], in [3], in [4], in experiment [5] and in [8] was “inactive” each time. Besides, the Potency result in experiment [10], in [11], in experiment [15], in experiment [17] and in experiment [18] was “inactive” throughout. The Potency entry in experiment [6] was “inactive and 21.9 µM (active)”; in [7], “inactive and 21.9 µM (active)”. Moreover, the call in experiment [14], in experiment [16] and in experiment [19] was inactive.

`O=C(O)CCCCC(=O)O`: the Potency entry in [1], in experiment [2], in experiment [3], in experiment [4], in [5] and in experiment [6] was “inactive” each time. Moreover, the Potency entry in experiment [7], in [8], in experiment [10], in [11], in experiment [20] and in experiment [15] was “inactive” throughout. Also, the Potency entry in experiment [17] and in experiment [18] was “inactive” in each case. Further, the outcome in [14], in [16] and in experiment [19] was inactive.

In the case of `Cc1ccc(O)cc1`, the Potency result in experiment [1], in experiment [2], in experiment [3], in experiment [4], in experiment [6] and in experiment [7] was “inactive” each time. The Potency result in [8], in [9], in experiment [10], in experiment [11], in experiment [12] and in [13] was “inactive” each time. For the same molecule, the Potency result in experiment [15], in experiment [17] and in experiment [18] was “inactive” throughout. In addition, the outcome in experiment [14], in experiment [16] and in [19] was inactive.

For the molecule `Nc1ccc(O)c(C(=O)O)c1`, the Potency result in experiment [1], in experiment [2], in experiment [3], in experiment [4], in experiment [5] and in experiment [6] was “inactive” throughout. The Potency entry in [7], in experiment [8], in [9], in experiment [10], in experiment [11] and in experiment [20] was “inactive” throughout. In addition, the Potency result in experiment [15], in experiment [17] and in [18] was “inactive” in each case. Besides, the molecule was classed as inactive in experiment [14], in [16] and in experiment [19].

With `OCCc1ccccc1`, the Potency result in [1], in experiment [2], in experiment [3], in experiment [4], in experiment [5] and in [6] was “inactive” in each case. Also, the Potency entry in [7], in experiment [8], in experiment [9], in experiment [10], in experiment [11] and in [12] was “inactive” throughout. For the same molecule, the Potency entry in experiment [15], in [17] and in experiment [18] was “inactive” throughout. The call in [14], in experiment [16] and in experiment [19] was inactive.

With `O=S(=O)(O)c1ccc2cc(O)ccc2c1`, the Potency result in experiment [1], in [2], in experiment [3], in experiment [4], in experiment [5] and in experiment [6] was “inactive” in each case. The Potency result in experiment [7], in experiment [8], in experiment [9], in [10], in experiment [11] and in experiment [12] was “inactive” in each case. Besides, the Potency result in [15], in experiment [17] and in [18] was “inactive” throughout. Further, the result in experiment [16] and in [19] was inactive.
